# According to PubChem BioAssay (NCI):
# The panel holds about 83,000 compounds, 20% with a hit somewhere; the sample as a whole holds those more often.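 Cell lines were cultured in 96-well plates, exposed to a single compound concentration, and assessed for percent growth 48 hours later.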 A number with no mark means an inactive call. The source made the active and inactive calls. Rule for the calls: active = growth percent below 10; inactive = the rest.
# What was measured:
# Test in all cases: NCI-60 one-dose screen, 48 h (100 = growth as untreated, 0 = no growth, -100 = all killed)
# Conditions in all cases: 10 µM unless noted
# NCI-H23 lung = test system: NCI-H23 lung
# NCI-H226 lung = test system: NCI-H226 lung
# NCI-H322M lung = test system: NCI-H322M lung
# HOP-62 NSCLC = test system: HOP-62 NSCLC
# NCI-H460 lung = test system: NCI-H460 lung
# HOP-92 NSCLC = test system: HOP-92 NSCLC
# NCI-H522 lung = test system: NCI-H522 lung
# A549/ATCC NSCLC = test system: A549/ATCC NSCLC
# 786-0 renal = test system: 786-0 renal
# COLO 205 colon = test system: COLO 205 colon
# DU-145 prostate = test system: DU-145 prostate
# K-562 leukemia = test system: K-562 leukemia
# MALME-3M melanoma = test system: MALME-3M melanoma
# MDA-MB-231 breast = test system: MDA-MB-231 breast
# RXF 393 renal = test system: RXF 393 renal
# SF-268 CNS = test system: SF-268 CNS
# SF-295 CNS = test system: SF-295 CNS
# UACC-257 melanoma = test system: UACC-257 melanoma
# M14 melanoma = test system: M14 melanoma
Structure (SMILES),growth (NCI-H23 lung),growth (NCI-H226 lung),growth (NCI-H322M lung),growth (HOP-62 NSCLC),growth (NCI-H460 lung),growth (HOP-92 NSCLC),growth (NCI-H522 lung),growth (A549/ATCC NSCLC),growth (786-0 renal),growth (COLO 205 colon),growth (DU-145 prostate),growth (K-562 leukemia),growth (MALME-3M melanoma),growth (MDA-MB-231 breast),growth (RXF 393 renal),growth (SF-268 CNS),growth (SF-295 CNS),growth (UACC-257 melanoma),growth (M14 melanoma)
CC/C(Cc1ccccc1)=C(\c1ccc(OCCN2CCCC2)cc1)c1ccc(OC(C)=O)cc1,80.6%,93%,86.5%,94.5%,42.9%,78.8%,83.2%,78.4%,82.3%,7.7% (active),95.6%,3.2% (active),94.7%,99.6%,65%,76%,99.6%,93.9%,75.1%
Cc1nc2nc(N)nc(N)c2nc1C,91.5%,94.6%,95.1%,88.6%,108%,87.3%,89.8%,102%,98.4%,117%,110%,100%,99.9%,94%,105%,98.5%,90.5%,96.2%,90.9%
Oc1cc(O)c2c(=S)cc(-c3ccc(Cl)cc3)oc2c1,4.05% (active),73.6%,60.4%,46.4%,21%,-21.9% (active),-1.71% (active),53.6%,74.6%,85.8%,36.9%,28.2%,22.7%,21.6%,64.6%,36.8%,91.4%,32.9%,31.4%
CCN(CC)CCC(=O)c1ccc(OC)c2ccccc12,90.8%,115%,90.9%,83.4%,99.8%,102%,12.6%,100%,98.7%,109%,116%,43.9%,104%,110%,81.8%,110%,99.6%,89.4%,90.1%
CC(=O)C1=C(O)C=C2Oc3c(C(=O)/C=C/c4c(Cl)cccc4Cl)c(O)c(C)c(O)c3[C@]2(C)C1=O,-37.9% (active),-41.2% (active),-25.9% (active),-48.6% (active),0.581% (active),-24.9% (active),-30.4% (active),-46.1% (active),-39.3% (active),-59.1% (active),6.3% (active),-26.7% (active),-67.7% (active),-63.4% (active),-48.9% (active),-20.4% (active),-37% (active),-37% (active),-10.9% (active)
CC(C)[C@H]1COC(=O)N1[C@@H]1C(=O)N([C@@H](CCC(=O)N2CCN(C3CCCC3)CC2)C(=O)N[C@@H]2CCCc3ccccc32)[C@@H]1/C=C/c1cccc(Br)c1,64.7%,74%,39.3%,59.5%,31.6%,44.7%,27.4%,25.7%,44.3%,24%,40.5%,41.9%,13.1%,26.3%,53.3%,8.27% (active),51.5%,-34.6% (active),25.8%
c1ccc(-c2nc(N3CCOCC3)c3c4c(sc3n2)CCCCC4)nc1,66.9%,50.4%,67.3%,61%,33.4%,-2.36% (active),29.5%,51%,75.9%,52.4%,71.5%,58%,32.6%,60.4%,55.4%,65.5%,49.2%,75.7%,67.6%
COc1ccccc1-c1ccc2c(N)c(C(=O)c3ccc4c(c3)OCO4)sc2n1,82.1%,96.7%,94.7%,73.3%,60.2%,67.8%,18.6%,46.1%,86%,89.1%,90.5%,14.4%,48.2%,51.8%,75.3%,84.3%,63.9%,81.4%,46.6%
O=C(CN1CCN(c2cc3c(cc2F)c(=O)c(C(=O)O)cn3C2CC2)CC1)Nc1nc(-c2ccc(Cl)cc2)cs1,16.5%,43.3%,28.1%,25.7%,6.86% (active),-5.35% (active),6.46% (active),11.4%,29.1%,63.2%,32%,25.3%,31.6%,24.6%,23.3%,29.7%,10.8%,7.83% (active),27.5%
CS(=O)(=O)c1c(Nc2ccccc2)n[nH]c1N,105%,105%,103%,109%,110%,85%,100%,95.9%,96.7%,105%,115%,93.2%,124%,103%,114%,111%,126%,105%,113%
CCOC(=O)/C=C/c1ccc(C(=O)OCC)[nH]1,72.3%,89%,57.4%,76.7%,14.3%,53.8%,54.4%,40.3%,90.2%,16.2%,73.4%,19.4%,73.1%,58.8%,87.3%,69.2%,63%,68.1%,47.6%
COc1cc(C(=O)/C=C/c2c(C)n([O-])c3ccc(C)cc3[n+]2=O)cc(OC)c1OC,42.2%,72.7%,97.9%,102%,88.4%,64.5%,-81.8% (active),85.8%,74%,-36.6% (active),49.3%,0.289% (active),83.8%,85%,-32.4% (active),59%,110%,47.7%,60.1%
CCN(CC)CCC(=O)Nc1ccc(Cn2nnc3c2C(=O)c2nnn(Cc4ccc(NC(=O)CCN(CC)CC)cc4)c2C3=O)cc1,-24.6% (active),-49.5% (active),-75.3% (active),-34.5% (active),-29.7% (active),-44.3% (active),-73.5% (active),-58.1% (active),88.7%,-86.7% (active),-92.6% (active),2.02% (active),-79.5% (active),-5.66% (active),19.9%,-38.1% (active),-57.2% (active),-56.1% (active),-16.3% (active)
COc1cc(OC)c(/C=C/C(=O)c2c(OC)cc(OC)cc2OC)c(OC)c1,6.77% (active),36.1%,21.4%,27%,5.86% (active),130%,2.82% (active),25.1%,29%,-6.76% (active),25.1%,8.98% (active),60.6%,39.1%,-14.7% (active),22.1%,6.33% (active),52.2%,-33.5% (active)
COc1ccc(C(=O)/C=C/c2c[n+](=O)c3ccc(F)cc3n2[O-])cc1,98.7%,102%,118%,104%,119%,85.7%,109%,108%,110%,127%,110%,102%,90.9%,106%,129%,96.8%,102%,106%,101%
CC/C=C\C[C@H](O)C/C=C1/C(=O)C=C[C@@H]1C/C=C\CCCC(=O)OC(C)C,-40.1% (active),-39% (active),-1.62% (active),-44.2% (active),0.788% (active),-0.165% (active),-54.2% (active),-39.2% (active),-50.8% (active),-73.8% (active),11.5%,-7.12% (active),-56.2% (active),7.13% (active),-82.7% (active),12.9%,-24.7% (active),-51% (active),-31.3% (active)
